Assay results as given in PubChem BioAssay (EPA / NIEHS).
Some structures have more than one record in an assay (separate samples or runs), and their calls can disagree. Calls of active or inactive are those of the source. Rule for the calls: active = hit-call score of the fitted dose curve at least 0.9, where 1 is the maximum; inactive = score below 0.9.

Test: ATG_AP_2_CIS: Attagene CIS-FACTORIAL HepG2 Assay for human Activator Protein 2 (AP-2) (AID 2282932)
Conditions: HepG2 AP-2 cis-reporter, Attagene transcription factor profiling; actives raise or lower the signal
Description: ATG_CIS is a cell-based, multiplexed-readout assay that uses HepG2, a human liver cell line, with measurements taken at 24 hours after chemical dosing in a 24-well plate.ATG_AP_2_CIS is one of 52 assay component(s) measured or calculated from the ATG_CIS assay. It is designed to make measurements of mRNA induction, a form of inducible reporter, as detected with fluorescence intensity signals by Reverse transcription polymerase chain reaction (RT-PCR) and Capillary electrophoresis technology.Data from the assay component ATG_AP_2_CIS was analyzed into 1 assay endpoint. This assay endpoint, ATG_AP_2_CIS, was analyzed with bidirectional fitting relative to DMSO as the negative control and baseline of activity. Using a type of inducible reporter, measures of mRNA for gain or loss-of-signal activity can be used to understand the reporter gene at the transcription factor-level as they relate to the gene TFAP2A and TFAP2B and TFAP2D. Furthermore, this assay endpoint can be referred to as a primary readout, because this assay has produced multiple assay endpoints where this one serves a reporter gene function. To generalize the intended target to other relatable targets, this assay endpoint is annotated to the dna binding intended target family, where the subfamily is basic helix-turn-helix leucine zipper.
Human liver HepG2 cells are transiently transfected with multiple reporter transcription units (MRTUs) in 6-well plates using FuGene 6 reagent (Roche; 3 ml FuGene/1 mg DNA). The MRTU constructs are regulated by a cis-regulating element (promoter). […] A major difference between the CIS and TRANS system is that in CIS activities of endogenous TFs are measured, whereas the TRANS assay evaluates changes in activities of exogenous, chimeric NR-Gal4 proteins. […] At the end of 24 hour incubation, total RNA was isolated using TriZol reagent (Invitrogen). The isolated RNA is then reverse-transcribed using oligo(dT) primer and Mo-MLV reverse transcriptase (Invitrogen) with DNAse I (Ambion) treatment for 30 min. The one-tenth of the produced cDNA was amplified by PCR using Taq DNA polymerase (Invitrogen) and two reporter sequence-specific primers. The PCR products were fluorescently labeled by primer extension with 6-arboxyfluorescein (6-FAM) 5'-labeled reporter sequence-specific primer (2 min at 95 C, 20 s at 68 C and 10 min at 72 C) and these products were digested with 5U of HpaI (New England Biolabs) for 2h at 37 C. The fragments were purified using Qiaquick PCR columns (Qiagen), analyzed on an ABI 3130xL genetic analyzer (Applied Biosystems) with peak positions identified by using a set of X-rhodamine (ROX)-labeled MapMarker1000 molecular weight standards (BioVentures). The raw capillary electrophoresis data was processed using Attagraph software (Attagene).

| Compound | outcome | AC50 |
| --- | --- | --- |
| CCCCCCCCCCOC(=O)c1ccccc1C(=O)OCCCCCCCC | inactive | – |
| CCO[Si](CCC#N)(OCC)OCC | inactive | – |
| NS(=O)(=O)c1cc(C(=O)O)c(NCc2ccco2)cc1Cl | inactive | – |
| CCOC(=O)C=Cc1ccccc1 | inactive | – |
| CC1=CC[C@@H]2C[C@H]1C2(C)C | inactive | – |
| CC1=CC[C@@H](C(C)(C)O)CC1 | inactive | – |
| [Na+] | inactive | – |
| c1coc(CNc2ncnc3nc[nH]c23)c1 | inactive | – |
| CCCCOCC(C)OCC(C)O (stereo not given) | inactive | – |
| CCC(C)(C)C1CCC(=O)CC1 | inactive | – |
| NC(=O)c1cnccn1 | inactive | – |
| CC(C)Cc1ccc(C(C)C(=O)O)cc1 (stereo not given) | inactive | – |
| O=C1CCCCCCCCCCCC(=O)OCCO1 | inactive | – |
| CC(=O)OC(C)(C)C | inactive | – |
| c1ccc2scnc2c1 | inactive | – |
| O=C1OC2(c3ccc(O)cc3Oc3cc(O)ccc32)c2ccccc21 | inactive | – |
| Nc1ccc(O)c(N)c1 | inactive | – |
| CCOC(=O)CCCCCCCCC(=O)OCC | inactive | – |
| CC(CCO)CC(C)(C)C (stereo not given) | inactive | – |
| C1CCCNCC1 | inactive | – |

| Compound | outcome | AC50 |
| --- | --- | --- |
| O=C(O)c1cc2ccccc2cc1O | inactive | – |
| CNC(=C[N+](=O)[O-])NCCSCc1ccc(CN(C)C)o1 | inactive | – |
| C[C@]12CC[C@@H]3c4ccc(O)cc4CC[C@H]3[C@@H]1CC[C@@H]2O | inactive | 65.8 µM (active) |
| O=C(O)c1cccc(Cl)n1 | inactive | – |
| CC(C)(C)c1ccc(S)cc1 | inactive | – |
| Cc1cc(N)n(-c2ccccc2)n1 | inactive | – |
| CCOCC(C)O (stereo not given) | inactive | – |
| CC(=O)C1=C(C)[C@@H]2C[C@@]3(C1)[C@H](C)CC[C@H]3C2(C)C | inactive | – |
| [Cu+] | inactive | – |
| CCC(C)(CCCC(C)C)OC(C)=O (stereo not given) | inactive | – |
| OCCCO | inactive | – |
| CC(C)C(=O)OCC=Cc1ccccc1 | inactive | – |
| C[N+](C)(C)CCO | inactive | – |
| CC1=CC(O)CC(C)(C)C1 (stereo not given) | inactive | – |
| CC1=CCC(=C(C)C)CC1 | inactive | – |
| c1ccc2c(c1)-c1ccc3ccc4cccc5cc-2c1c3c45 | inactive | – |
| CCCCCCCCCOS(=O)(=O)O | inactive | – |
| O=S1(=O)CC(Cl)(Cl)C(Cl)(Cl)C1 | inactive | – |
| CCC(=O)OC/C=C(\C)CCC=C(C)C | inactive | – |
